These results are taken from PubChem BioAssay.

Active and inactive are the calls of the source.

The nature of assay [1]: small molecules captured by biotinylated probe aFSTL3 – biochemical, small-molecule microarray, fluorescence 635/667, stem cell growth factor project, primary screen (AID 1064).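 Also: measures binding of the biotinylated anti-FSTL3 antibody to printed compounds.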 The note with it: higher = more signal.
Assay [2] can be described thus: binders from COS7 lysate, DM2A8 probe, primary screen, torsin A project, cell lysate, small-molecule microarray, fluorescence 635/667 (AID 1065). The note with it: higher = more signal, COS7 lysate expressing mutant human TOR1A.
The nature of assay [3]: small molecules captured by biotinylated probe aFGF2 – biochemical, small-molecule microarray, fluorescence 635/667, stem cell growth factor project, primary screen (AID 1067).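 Also: measures binding of biotinylated aFGF2 protein to printed compounds on slides; z-score merges feature fluorescence and signal-to-noise across triplicate slides.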 As to conditions: higher = more signal.
Assay [4] can be described thus: small molecules captured by biotinylated probe aFGF10 – biochemical, small-molecule microarray, fluorescence 635/667, stem cell growth factor project, primary screen (AID 1071).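 Also: score merges 667 nm spot intensity and signal to noise from triplicate slides.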 The note with it: higher = more signal.
Assay [5] has as its target Neurogenic locus notch homolog protein 2 (Homo sapiens) (UniProt Q04721). The assay is described as follows: small molecules binding Notch2 protein – biochemical, small-molecule microarray, 635 nm fluorescence, stem cell growth factors, primary screen (AID 1073). The note with it: higher = more signal.
In assay [6] the target is Pro-neuregulin-1, membrane-bound isoform (Homo sapiens) (UniProt Q02297). The experiment in a line: small molecules binding neuregulin-1 protein – biochemical, small-molecule microarray, fluorescence 635/667, psychiatric disease protein project, primary screen (AID 1075).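 Also: score combines 667 nm spot fluorescence with signal to noise.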 The note with it: NRG1 binding, 635 nm fluorescence, higher = more signal.
Sequence of Pro-neuregulin-1, membrane-bound isoform (Homo sapiens) (Q02297 whole entry, looked up, the tested form may be a part, canonical isoform): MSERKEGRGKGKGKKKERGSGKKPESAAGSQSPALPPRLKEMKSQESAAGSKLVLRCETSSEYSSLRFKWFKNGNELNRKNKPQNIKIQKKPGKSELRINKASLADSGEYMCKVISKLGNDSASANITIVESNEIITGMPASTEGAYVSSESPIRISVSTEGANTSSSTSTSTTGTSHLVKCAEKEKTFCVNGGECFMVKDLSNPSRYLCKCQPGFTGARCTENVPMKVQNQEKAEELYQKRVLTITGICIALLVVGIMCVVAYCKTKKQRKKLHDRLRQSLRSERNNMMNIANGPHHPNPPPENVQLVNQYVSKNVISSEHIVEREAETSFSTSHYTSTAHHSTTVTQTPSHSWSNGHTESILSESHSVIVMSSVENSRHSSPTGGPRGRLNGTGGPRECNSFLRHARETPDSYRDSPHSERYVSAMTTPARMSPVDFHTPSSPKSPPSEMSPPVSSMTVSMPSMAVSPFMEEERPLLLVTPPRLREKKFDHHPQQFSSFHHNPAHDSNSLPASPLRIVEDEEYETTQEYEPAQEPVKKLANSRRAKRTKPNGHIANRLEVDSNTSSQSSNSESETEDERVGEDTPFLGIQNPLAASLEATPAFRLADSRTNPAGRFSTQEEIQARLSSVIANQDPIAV
Assay [7] concerns Neuregulin-1 EGF-like domain. The experiment in a line: small molecules binding NRG1 EGF domain – biochemical, small-molecule microarray, 635 nm fluorescence, primary screen (AID 1081).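 Also: binding of the protein to compounds printed on small-molecule microarray slides.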 The note with it: higher = more signal.
A short description of assay [8]: FRG1 expression reporter modulators in myotubes – cell-based, C2C12 myotubes, firefly/Renilla luciferase, luminescence, FRG1 inhibition for FSHD, primary screen (AID 1084). The note with it: FRG1 promoter luciferase, higher = more signal, called active from +8 up or from −8 down.
A short description of assay [9]: small molecules captured by biotinylated probe aFST – biochemical, small-molecule microarray, fluorescence 635/667, stem cell growth factor project, primary screen (AID 1086).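 Also: score merges 667 nm fluorescence with signal-to-noise of each printed compound spot.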 The note with it: higher = more signal.
A short description of assay [10]: binders of probe aHhip on microarray, primary screen, stem cell growth factor project, biochemical, small-molecule microarray, fluorescence 635/667 (AID 1087).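 Also: score merges spot fluorescence at 667nm with spot signal to noise ratio.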 As to conditions: higher = more signal.
Assay [11] has as its system PRMT1 (protein arginine N-methyltransferase 1). The assay is described as follows: small molecules binding arginine methyltransferase PRMT1 – biochemical, small-molecule microarray, 635 nm fluorescence, primary screen (AID 1088).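 Also: binding of Prmt1 protein to compounds spotted on small-molecule microarray slides.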 The note with it: higher = more signal.
Assay [12] can be described thus: growth effects on S. cerevisiae YJM789 – YJM789 clinical isolate, OD600, 24 h, basal, primary screen (AID 1089).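 Also: growth of clinical yeast isolate S. cerevisiae YJM 789 seeded 1000 cells per well; test concentration not given here.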 The note with it: higher = more signal, called active from +8 up or from −8 down.
Assay [13] is described as follows: S. pombe growth modifiers, basal conditions – strain 972, OD600, 24 h, no modulator, primary screen (AID 1090).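 Also: basal condition with compound alone and no growth modifier present; test concentration not given here.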 The note with it: S. pombe 972 growth, higher = more signal, called active from +8 up or from −8 down.
Assay [14] in a line: budding yeast growth modifiers under rapamycin – strain BY4716, OD600, 96 h, primary screen (AID 1091). Also: test concentration not given here. As to conditions: S. cerevisiae BY4716 + rapamycin, higher = more signal, called active from +8 up or from −8 down.
Assay [15] deals with Torsin-1A-interacting protein 2 (Homo sapiens) (UniProt Q8NFQ8). The assay is described as follows: small molecules binding lysate-expressed LULL1 – cell lysate, human LULL1 lysate, 635/667 nm fluorescence, primary screen (AID 1092).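 Also: probe is lysate of COS7 cells overexpressing human LULL1; score merges per-feature 667 nm fluorescence with signal-to-noise.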 As to conditions: small-molecule microarray, hLULL1 lysate binding, 635 nm fluorescence; higher = more signal.
Sequence of Torsin-1A-interacting protein 2 (Homo sapiens) (Q8NFQ8 whole entry, looked up): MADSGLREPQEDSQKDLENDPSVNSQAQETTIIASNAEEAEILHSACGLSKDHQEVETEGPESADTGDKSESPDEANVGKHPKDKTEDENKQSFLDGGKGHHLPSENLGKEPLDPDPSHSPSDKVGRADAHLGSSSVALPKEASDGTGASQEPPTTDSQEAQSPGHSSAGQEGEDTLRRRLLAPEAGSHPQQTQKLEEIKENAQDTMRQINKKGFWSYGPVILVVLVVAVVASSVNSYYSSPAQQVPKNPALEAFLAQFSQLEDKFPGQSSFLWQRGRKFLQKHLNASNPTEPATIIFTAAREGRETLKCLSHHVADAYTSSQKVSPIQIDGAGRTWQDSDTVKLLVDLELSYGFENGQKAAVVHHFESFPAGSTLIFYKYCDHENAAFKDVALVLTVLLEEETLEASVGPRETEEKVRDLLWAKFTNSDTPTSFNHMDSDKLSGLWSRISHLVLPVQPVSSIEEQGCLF
Assay [16] is described as follows: optical density change of DRC41 E. coli – strain DRC41, OD650, 24 h, E. coli filamentation project, primary screen (AID 1093).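 Also: MC1000 strain lacking acrAB efflux and sulA so SOS filamentation is blocked; test concentration not given here.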 The note with it: E. coli DRC41 growth, higher = more signal, called active from +8 up or from −8 down.
Assay [17] can be described thus: probe aLefty2 binding to arrayed compounds – biochemical, biotinylated probe, 635/667 nm fluorescence, primary screen (AID 1094).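 Also: score merges spot fluorescence near 667 nm with spot signal-to-noise ratio.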 The note with it: small-molecule microarray, higher = more signal.
In assay [18] the test system is Noggin (protein binding on small-molecule microarray). The assay is described as follows: small molecules binding Noggin protein – biochemical, 635/667 nm fluorescence, primary screen (AID 1095).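 Also: score merges 667 nm feature fluorescence with signal to noise over triplicate slides.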 The note with it: 635 nm fluorescence, higher = more signal.
Assay [19] concerns the target Neurogenic locus notch homolog protein 3 (Homo sapiens) (UniProt Q9UM47). The experiment in a line: small molecules binding NOTCH3 protein – biochemical, 635/667 nm fluorescence, primary screen (AID 1096). The note with it: small-molecule microarray, 635 nm fluorescence, higher = more signal.
The nature of assay [20]: probe aEGFR binding to arrayed compounds – biochemical, biotinylated probe, 635/667 nm fluorescence, primary screen (AID 1097).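 Also: probe is a biotinylated anti-EGFR antibody binding compounds printed on slides; score combines fluorescence near 667 nm and signal to noise of each spot.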 The note with it: small-molecule microarray, higher = more signal.

Sequence of Neurogenic locus notch homolog protein 2 (Homo sapiens) (Q04721 whole entry, looked up, canonical isoform): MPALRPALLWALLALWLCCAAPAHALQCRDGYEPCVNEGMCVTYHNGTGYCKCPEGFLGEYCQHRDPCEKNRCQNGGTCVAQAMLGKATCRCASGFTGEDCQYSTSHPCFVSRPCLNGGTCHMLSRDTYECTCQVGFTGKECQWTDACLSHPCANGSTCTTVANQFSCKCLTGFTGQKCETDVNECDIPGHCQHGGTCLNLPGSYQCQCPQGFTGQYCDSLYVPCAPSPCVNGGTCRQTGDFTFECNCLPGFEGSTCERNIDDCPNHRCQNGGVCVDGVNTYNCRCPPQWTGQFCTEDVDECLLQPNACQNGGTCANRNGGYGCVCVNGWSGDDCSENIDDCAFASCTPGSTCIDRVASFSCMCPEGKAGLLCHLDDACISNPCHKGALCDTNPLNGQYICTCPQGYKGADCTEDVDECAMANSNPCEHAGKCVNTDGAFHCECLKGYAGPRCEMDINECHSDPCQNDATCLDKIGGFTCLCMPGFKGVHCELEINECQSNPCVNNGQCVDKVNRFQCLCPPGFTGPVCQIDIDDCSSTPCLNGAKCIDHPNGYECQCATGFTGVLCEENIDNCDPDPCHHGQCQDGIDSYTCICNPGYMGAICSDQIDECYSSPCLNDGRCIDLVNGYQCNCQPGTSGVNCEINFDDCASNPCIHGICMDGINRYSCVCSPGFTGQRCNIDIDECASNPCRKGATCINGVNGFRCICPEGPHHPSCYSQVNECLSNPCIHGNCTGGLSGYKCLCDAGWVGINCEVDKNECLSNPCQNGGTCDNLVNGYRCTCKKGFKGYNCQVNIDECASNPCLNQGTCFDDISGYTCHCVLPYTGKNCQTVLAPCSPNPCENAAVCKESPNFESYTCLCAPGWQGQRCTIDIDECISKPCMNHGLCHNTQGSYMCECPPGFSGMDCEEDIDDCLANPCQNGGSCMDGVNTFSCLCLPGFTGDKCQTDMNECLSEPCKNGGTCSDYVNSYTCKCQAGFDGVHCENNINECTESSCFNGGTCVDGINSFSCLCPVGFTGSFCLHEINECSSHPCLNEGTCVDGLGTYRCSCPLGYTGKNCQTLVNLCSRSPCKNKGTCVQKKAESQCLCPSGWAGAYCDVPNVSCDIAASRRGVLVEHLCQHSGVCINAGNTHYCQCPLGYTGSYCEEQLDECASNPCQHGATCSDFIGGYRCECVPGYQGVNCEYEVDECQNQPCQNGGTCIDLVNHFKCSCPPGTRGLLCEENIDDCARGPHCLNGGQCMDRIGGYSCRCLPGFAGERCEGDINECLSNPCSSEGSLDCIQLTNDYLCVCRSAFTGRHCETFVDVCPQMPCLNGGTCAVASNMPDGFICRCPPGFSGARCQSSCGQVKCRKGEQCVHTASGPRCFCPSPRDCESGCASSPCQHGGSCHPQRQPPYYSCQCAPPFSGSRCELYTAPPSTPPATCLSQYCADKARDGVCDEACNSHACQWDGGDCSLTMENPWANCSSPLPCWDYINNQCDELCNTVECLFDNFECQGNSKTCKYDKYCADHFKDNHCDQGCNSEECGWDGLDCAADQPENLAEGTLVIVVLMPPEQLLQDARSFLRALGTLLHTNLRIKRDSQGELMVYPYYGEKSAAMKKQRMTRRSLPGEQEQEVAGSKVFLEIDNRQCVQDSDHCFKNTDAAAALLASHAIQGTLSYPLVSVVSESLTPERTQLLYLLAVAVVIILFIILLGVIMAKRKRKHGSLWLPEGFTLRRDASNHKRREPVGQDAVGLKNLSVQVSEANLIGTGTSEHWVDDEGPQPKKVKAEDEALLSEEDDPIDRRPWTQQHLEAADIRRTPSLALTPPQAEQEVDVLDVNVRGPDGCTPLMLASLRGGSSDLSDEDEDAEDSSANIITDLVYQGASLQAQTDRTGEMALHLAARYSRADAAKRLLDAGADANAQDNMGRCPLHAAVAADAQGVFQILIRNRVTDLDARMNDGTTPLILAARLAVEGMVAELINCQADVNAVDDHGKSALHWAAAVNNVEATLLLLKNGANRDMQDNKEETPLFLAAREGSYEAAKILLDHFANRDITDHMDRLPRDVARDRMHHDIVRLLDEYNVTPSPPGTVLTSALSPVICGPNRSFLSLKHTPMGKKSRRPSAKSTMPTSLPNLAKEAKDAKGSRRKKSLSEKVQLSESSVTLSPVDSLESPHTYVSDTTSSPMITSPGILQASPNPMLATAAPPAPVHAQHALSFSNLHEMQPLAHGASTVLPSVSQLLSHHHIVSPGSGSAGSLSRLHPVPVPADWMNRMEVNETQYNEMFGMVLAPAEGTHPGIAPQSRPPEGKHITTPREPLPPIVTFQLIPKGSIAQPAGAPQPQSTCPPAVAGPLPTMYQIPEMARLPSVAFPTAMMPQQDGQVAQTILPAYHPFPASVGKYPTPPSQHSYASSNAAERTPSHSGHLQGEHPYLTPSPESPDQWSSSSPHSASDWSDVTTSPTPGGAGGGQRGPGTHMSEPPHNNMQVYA

`C=CCOC(=O)[C@H]1[C@@H]2C(=O)O[C@@H](c3ccccc3)[C@@H](c3ccccc3)N2[C@@H](c2ccc(OCCOC(=O)[C@@H]3C[C@@H]4C(=O)N[C@@H](CC(C)C)C(=O)N4[C@@H]3c3ccc(O)cc3)cc2)[C@]12C(=O)Nc1ccc(I)cc12`: the composite z-score in assay [1] was -0.185; in assay [2] it was 0.246; in assay [3] it was -0.158; in assay [4], -0.0479; in assay [5] it was 0.672; in assay [6], 1.33. Further, the composite z-score in [7] was 1.29; in [9], -0.0054; in assay [10] it was 0.15; in [11] it was 1.58; in [15], 2.44; in assay [17], -0.103. The figures for the composite z-score in [18], in [19] and in assay [20] were 1.23, 0.752 and 0.006, respectively. For the same molecule, the z-score in assay [8] was -1.13 (inactive); in assay [12] it was -3.69 (inactive); in assay [13], 0.698 (inactive); in [14], 3.36 (inactive); in assay [16], 0.452 (inactive).

With `C=CCC(OC(C)=O)[C@@H]1[C@@H](N(Cc2ccc(-c3cccc(C(F)(F)F)c3)o2)C(=O)Cc2ccc(F)cc2)c2cc(OCCCO)ccc2N1C(=O)c1ccc2ccccc2n1` (stereo not given in full), the composite z-score in [1] is -0.019; in [2], 0.193; in [3], -0.106; in assay [4], -0.321; in assay [5] it was -0.848; in assay [6] it was -0.114. Further, the composite z-score in assay [7] is -0.533; in assay [9], 0.0974; in assay [10] it was 0.235; in [11] it was -1.08; in assay [15], -0.452; in assay [17], -0.0415. Also, the composite z-score is -0.436 in [18], -0.768 in assay [19] and -0.157 in assay [20]. Besides, the z-score is 0.01 (inactive) in assay [8]; -0.203 (inactive) in assay [12]; 0.15 (inactive) in [13]; -0.522 (inactive) in assay [14]; -1.08 (inactive) in [16].

With `COC(=O)C(CC#Cc1ccc2c(c1)[C@]1(C(=O)N2)[C@H](c2ccc(O)cc2)N2[C@H](c3ccccc3)[C@H](c3ccccc3)OC(=O)[C@H]2[C@@H]1C(=O)N1CCc2cc(OC)c(OC)cc2C1)C(=O)OC`, the composite z-score in assay [1] was -0.312; in assay [2], 0.475; in [3] it was -0.0692; in assay [4] it was 0.59; in assay [5], 1.07; in [6], 0.296. The composite z-score was 1.27 in assay [7]; 0.652 in assay [9]; -0.0755 in assay [10]; 1.54 in assay [11]; 1.59 in [15]; -0.109 in [17]. Moreover, the figures for the composite z-score in assay [18], in assay [19] and in assay [20] were 0.958, 1.05 and 0.232, respectively. In addition, the z-score in [8] was 1.63 (inactive); in assay [12], 1.39 (inactive); in assay [13], 1.12 (inactive); in assay [14] it was 0.735 (inactive); in [16], -0.829 (inactive).

Regarding `CCc1cccc(NC(=O)O[C@H]2[C@H](OC(=O)Nc3ccc4c(c3)OCO4)[C@H](OC(=O)Nc3ccc4c(c3)OCO4)[C@@H](OC)O[C@@H]2CO)c1`, the composite z-score was 0.0053 in assay [1]; 0.052 in assay [2]; -0.0158 in assay [3]; 0.263 in assay [4]; 0.603 in [5]; 0.979 in assay [6]. Further, the composite z-score was 1.32 in assay [7]; 0.318 in [9]; -0.0645 in assay [10]; 1.55 in assay [11]; 3.05 in assay [15]; 0.0386 in [17]. Moreover, the composite z-score was 0.795 in assay [18], 1.08 in [19] and -0.13 in assay [20]. Besides, the z-score in [8] is 4.53 (inactive); in [12], 1.5 (inactive); in [13], 1.09 (inactive); in assay [14] it was 7.36 (inactive); in assay [16] it was 0.641 (inactive).

`CC(C)C[C@@H]1NC(=O)[C@@H]2C[C@H](C(=O)O)[C@H](c3ccc(O)cc3)N2C1=O`: the composite z-score was -0.451 in assay [1]; 1.9 in assay [2]; -0.121 in assay [3]; 0.338 in assay [4]; 0.529 in assay [5]; 0.833 in assay [6]. Moreover, the composite z-score is 1.23 in assay [7]; 0.186 in [9]; 0.0373 in [10]; 1.54 in assay [11]; 1.77 in [15]; -0.0433 in [17]. In addition, the composite z-score in assay [18] is 1.02; in assay [19] it was 1.09; in [20], 0.0226. Also, the z-score in [8] is -0.93 (inactive); in [12] it was -1.45 (inactive); in assay [13], -1.34 (inactive); in assay [14] it was -0.42 (inactive); in assay [16], 2.31 (inactive).
